Reference: PubChem BioAssay AID1159580 (chemical genetic matrix, 2015)
Values joined by “and” are separate entries in the source; they are usually repeats but may differ in a detail not shown here. Equal entries are not always repeated. Hit rate of the full screen: of about 5,500 compounds, about 2,000 (36%) were called active. Another 18% or so got no clear call; they are omitted. Rule as the data show it: active = normalized growth mostly below about 0.91 (no sharp cut-off); inconclusive = no clear call, values can overlap the other calls; inactive = mostly above about 0.92. This is one part of the list.

Assay: chemical genetic growth profiling, strain panel (AID 1159580);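 also: tested at 20 µM; growth read once vehicle control cultures reached saturation at 30 °C; 1 = growth at the plate median or of vehicle wells; lower values mean less growth of the strain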
Details: S. cerevisiae deletion strains, growth OD

Measured: normalized growth

COc1cc2c(cc1OC)C(=O)OC2
inactive: locus YAL013W, strain DEP1, stronger effect = lower value 1 | locus YAL021C, strain ccr4, stronger effect = lower value 0.998 | locus YAL026C, strain drs2, stronger effect = lower value 1.01 | locus YAL030W, strain snc1, stronger effect = lower value 0.981 | locus YBL061C, strain skt5, stronger effect = lower value 0.988 | locus YBR009C, strain hhf1, stronger effect = lower value 0.992 | locus YBR021W, strain FUR4, stronger effect = lower value 0.999 | locus YBR023C, strain chs3, stronger effect = lower value 0.993 | locus YBR171W, strain sec66, stronger effect = lower value 0.998 | locus YBR229C, strain ROT2, stronger effect = lower value 1.01 | locus YBR231C, strain swc5, stronger effect = lower value 0.98 | locus YBR279W, strain paf1, stronger effect = lower value 0.997 | locus YCL011C, strain gbp2, stronger effect = lower value 0.99 | locus YCL016C, strain dcc1, stronger effect = lower value 0.987 | locus YCL029C, strain bik1, stronger effect = lower value 1.01 | locus YCL061C, strain MRC1, stronger effect = lower value 0.999 | locus YCL069W, strain vba3, stronger effect = lower value 1 | locus YCR088W, strain abp1, stronger effect = lower value 0.994 | locus YDL005C, strain med2, stronger effect = lower value 0.988 | locus YDL035C, strain GPR1, stronger effect = lower value 1.02 | locus YDL040C, strain nat1, stronger effect = lower value 0.985 | locus YDL074C, strain BRE1, stronger effect = lower value 0.985 | locus YDL101C, strain DUN1, stronger effect = lower value 1.01 | locus YDL134C, strain PPH21, stronger effect = lower value 0.999 | locus YDL185W, strain tfp1, stronger effect = lower value 1.01 | locus YDL192W, strain arf1, stronger effect = lower value 1 | locus YDR001C, strain nth1, stronger effect = lower value 1.01 | locus YDR069C, strain doa4, stronger effect = lower value 0.994 | locus YDR101C, strain arx1, stronger effect = lower value 0.994 | locus YDR137W, strain rgp1, stronger effect = lower value 0.967 | locus YDR150W, strain NUM1, stronger effect = lower value 1 | locus YDR159W, strain sac3, stronger effect = lower value 1.01 | locus YDR162C, strain NBP2, stronger effect = lower value 0.985 | locus YDR195W, strain ref2 1 | locus YDR297W, strain sur2, stronger effect = lower value 0.998 | locus YDR318W, strain mcm21, stronger effect = lower value 1.02 | locus YDR334W, strain swr1, stronger effect = lower value 0.976 | locus YDR335W, strain msn5, stronger effect = lower value 1 | locus YDR388W, stronger effect = lower value 1.01 | locus YDR392W, strain spt3, stronger effect = lower value 0.997 | locus YDR502C, strain sam2, stronger effect = lower value 0.983 | locus YEL003W, strain gim4, stronger effect = lower value 0.999 | locus YEL037C, strain rad23, stronger effect = lower value 0.994 | locus YEL061C, strain CIN8 (second series), stronger effect = lower value 1.01 | locus YEL061C, strain CIN8, stronger effect = lower value 1 | locus YER015W, strain faa2, stronger effect = lower value 0.988 | locus YER016W, strain bim1, stronger effect = lower value 0.999 | locus YER110C, stronger effect = lower value 1.01 | locus YER111C, strain swi4, stronger effect = lower value 0.996 | locus YER155C, strain BEM2 (second series), stronger effect = lower value 0.992 | locus YER155C, strain BEM2, stronger effect = lower value 1.01 | locus YER167W, strain BCK2, stronger effect = lower value 1.03 | locus YFR010W, strain ubp6, stronger effect = lower value 0.989 | locus YGL078C, strain dbp3, stronger effect = lower value 0.984 | locus YGL086W, strain mad1, stronger effect = lower value 1.03 | locus YGL167C, strain pmr1, stronger effect = lower value 0.984 | locus YGL173C, strain kem1, stronger effect = lower value 0.983 | locus YGL227W, strain vid30, stronger effect = lower value 0.998 | locus YGL240W, strain doc1, stronger effect = lower value 1.03 | locus YGL248W, strain PDE1, stronger effect = lower value 1.01 | locus YGL253W, strain hxk2, stronger effect = lower value 0.993 | locus YGR078C, strain PAC10, stronger effect = lower value 0.987 | locus YGR135W, strain pre9, stronger effect = lower value 0.961 | locus YGR229C, strain SMI1, stronger effect = lower value 0.999 | locus YGR252W, strain gcn5, stronger effect = lower value 1.06 | locus YHR013C, strain ard1, stronger effect = lower value 0.988 | locus YHR027C, strain rpn1, stronger effect = lower value 1 | locus YHR030C, strain SLT2, stronger effect = lower value 1.01 and 0.973 | locus YHR079C, strain IRE1 (second series), stronger effect = lower value 1.01 | locus YHR079C, strain IRE1, stronger effect = lower value 0.984 | locus YHR094C, strain hxt1, stronger effect = lower value 0.999 | locus YHR129C, strain ARP1, stronger effect = lower value 1.01 | locus YHR142W, strain chs7, stronger effect = lower value 0.972 | locus YHR200W, strain rpn10, stronger effect = lower value 1 | locus YIL066C, strain RNR3, stronger effect = lower value 1.02 | locus YIL073C, strain SPO22, stronger effect = lower value 1.06 | locus YIL125W, strain kgd1, stronger effect = lower value 0.99 | locus YIR030C, strain dcg1, stronger effect = lower value 0.999 | locus YJL092W, strain hpr5, stronger effect = lower value 0.999 | locus YJL095W, strain BCK1 (second series), stronger effect = lower value 0.991 | locus YJL095W, strain BCK1, stronger effect = lower value 0.996 and 0.98 | locus YJL115W, strain asf1, stronger effect = lower value 1 | locus YJL129C, strain trk1, stronger effect = lower value 1.03 | locus YJL134W, strain LCB3, stronger effect = lower value 1 | locus YJL154C, strain vps35, stronger effect = lower value 0.988 | locus YJL164C, strain tpk1, stronger effect = lower value 0.996 | locus YJL166W, strain qcr8, stronger effect = lower value 0.981 | locus YJL168C, strain set2, stronger effect = lower value 1.01 | locus YJL187C, strain SWE1 (second series), stronger effect = lower value 1 | locus YJR043C, strain POL32, stronger effect = lower value 1.03 | locus YJR066W, strain TOR1, stronger effect = lower value 0.977
